# Reference: the OligoGym collection
# Molecular target: DOCK1
# Experiment: pooled miR-30 sensor sort-seq; sequence = guide strand
# Details: shRNA
row,Sequence,sensor-assay potency score (higher = more potent)
1,TTGTCTGTTAATATCTATGTTC,-0.583
2,TTGGAGACACACCTCAACCAAC,-1.22
3,TCATCGTACACAGACACCGTGA,-0.406
4,TATCATTTCGAACATCACCAGG,-1.26
5,TTACAATCTGCTCTGACACTGG,0.172
6,TACATCATCACTACACAGCTTC,0.384
7,TTCACATCGTTGACGATCGTTG,-0.549

# Molecular target: DOK4
# Experiment: as above
# Details: shRNA
row,Sequence,sensor-assay potency score (higher = more potent)
1,TTGAGGAGGTCTGTTTCCGAGC,-1.09
2,TTCTTCTCCATTTCCAGCAGGA,0.267
3,TCTAGCTCTGAGTCGCAGGTGA,-0.0163
4,TTCCCCAGCATCACACATCCGG,-0.865
5,TTCTCCCAGACTGATGTCGTTG,-1.27
6,TAGCTCTGAGTCGCAGGTGAAG,-1.6
7,TCTGAGTCGCAGGTGAAGGTAC,-0.935
8,ATAGTGTCTTGTACCACTCCTC,-0.442
9,TAGCAGGATGAATCTGTTGAGG,-1.03
10,TTGCTGATCTCAGTCACCTTGG,-0.109
11,TAGTGTCTTGTACCACTCCTCT,-0.903
12,TTTAGCAGGATGAATCTGTTGA,0.432
